Bioassay records (PubChem BioAssay)
The list is not random: actives were taken first. Their share in the collection is about 3.6%.
A3A deaminase: blocks human APOBEC3A ssDNA deamination; 330,000 compounds, 0.41% hits; recombinant A3A, FAM/TAMRA ssDNA deamination fluorescence; AID 493011; P31941; inhibition, % at 20 µM;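 active means at least 40% inhibition at 20 µM here, with at most 30% in a related deaminase screen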;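 further: plate controls were A3A with DMSO for no effect and wells lacking A3A enzyme for full effect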
Target sequence (P31941 whole entry, looked up): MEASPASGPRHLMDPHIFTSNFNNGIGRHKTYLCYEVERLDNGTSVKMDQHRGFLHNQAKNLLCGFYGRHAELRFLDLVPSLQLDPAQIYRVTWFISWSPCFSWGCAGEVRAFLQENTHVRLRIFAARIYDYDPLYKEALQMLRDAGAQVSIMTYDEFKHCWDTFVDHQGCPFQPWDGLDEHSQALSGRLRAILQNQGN
PHOSPHO1 inh: PHOSPHO1 (human) inhibition; 290,000 compounds, 1.1% hits; inhibition, % at 13.3 µM; AID 1565; recombinant PHOSPHO1, absorbance phosphatase assay; in the data active means inhibition above about 60%
Target sequence (Q8TCT1 whole entry, looked up): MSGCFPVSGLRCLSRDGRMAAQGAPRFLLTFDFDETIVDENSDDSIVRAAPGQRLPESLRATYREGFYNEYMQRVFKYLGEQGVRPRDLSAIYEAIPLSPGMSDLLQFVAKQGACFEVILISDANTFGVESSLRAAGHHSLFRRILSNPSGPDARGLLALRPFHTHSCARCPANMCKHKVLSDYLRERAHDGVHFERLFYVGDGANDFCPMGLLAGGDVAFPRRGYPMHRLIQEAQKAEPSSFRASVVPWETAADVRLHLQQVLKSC
esBAF inh: blocks esBAF chromatin remodeling in mouse ES cells | Bmi1-luciferase knock-in reporter, 24 h; 100% = twice the neutral-well signal | reporter increase, % at 12.5 µM | 350,000 compounds, 2% hits | AID 602393; in the data active means activation above about 40%;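 further: 0% = median of the plate's neutral control wells and 100% = double that signal; a rise in the Bmi1 reporter signal indicates esBAF inhibition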
MITF TRPM1 HTS: increases MITF-driven TRPM1 promoter luciferase signal; SK-MEL-5 TRPM1-promoter luciferase, 24 h; % of positive control, neutral wells = 0; activation, % at 12.5 µM; 300,000 compounds, 0.75% hits;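 active means mean activation of at least 80% with every replicate also reaching 80%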;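 further: 0% = neutral control wells and 100% = parthenolide positive control wells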
APOBEC3G inh: APOBEC3G (human) deaminase inhibition; AID 493012; Q9HC16; 330,000 compounds, 0.28% hits; inhibition, % at 20 µM; recombinant A3G, ssDNA deamination FAM/TAMRA fluorescence;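 active means inhibition of at least 40% at 20 µM, with no more than 30% in the related APOBEC3A deaminase screen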;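 further: plate controls were DMSO wells with A3G for no effect and wells lacking A3G enzyme for full effect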
Wnt bcat act: activators of Wnt/beta-catenin signaling | AID 743398 | 300,000 compounds, 1.2% hits | Wnt/beta-catenin reporter cell assay, activator, plate reader | activation, % at 9.35 µM; in the data active means activation above about 30%, passing the limit was not always enough;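 further: 0% = neutral control wells and 100% = positive control wells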
A3A conf: confirmation of human APOBEC3A DNA deaminase inhibitors; recombinant A3A, ssDNA deaminase UDG fluorescence assay; 1,400 compounds, 63% hits; inhibition, % at 20 µM; shares compounds with A3A deaminase;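 active means inhibition reaching a set limit, 80% of the first screen's cutoff, at 20 µM in any replicate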;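 further: plate controls were DMSO wells with A3A for no effect and wells lacking A3A enzyme for full effect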
UDG ctr A3A: counter-screen for APOBEC3A inhibitors: UDG | shares compounds with A3A deaminase | UDG counterscreen, FAM/TAMRA uracil oligo fluorescence | inhibition, % at 20 µM | 1,000 tested, under 10 active | AID 504714; call rule not given here
An asterisk follows results filed as active; x = not tested or not shown.

SMILES	A3A deaminase	PHOSPHO1 inh	esBAF inh	MITF TRPM1 HTS	APOBEC3G inh	Wnt bcat act	A3A conf	UDG ctr A3A
CC(=O)c1ccccc1NS(=O)(=O)c1cccc2nsnc12	41*	20	-9	11	8	-1	29*	2
O=C(Cc1cccs1)Nc1nnc(Cc2ccccc2)s1	64*	-2	-6	26	29	-5	46*	-3
C#CCNC(=O)c1cccn1-c1ncc(C(F)(F)F)cc1Cl	-2	-3	x	6	-4	1	x	x
Cc1cc(C(=O)NC(C)CCC(C)C)c2ccccc2n1 (stereo not drawn)	46*	-4	x	5	3	0	1	x
COC(=O)c1cc(C(=O)OCC(=O)N2c3ccccc3NC(=O)C2(C)C)cc([N+](=O)[O-])c1	97*	-24	x	-2	-6	x	-3	-1
COc1ccc(/C=N/NC(=O)C(C)Sc2ccccn2)cc1[N+](=O)[O-] (stereo not drawn)	49*	13	x	-3	11	0	65*	12
COc1cc(OC)c2ccc(=O)oc2c1C(CCN1CCCC1)c1ccc2c(c1)OCO2 (stereo not drawn)	64*	40	-8	15	20	0	-1	x
CC(C)COC(=O)N1CCCC1C(=O)Nc1nccs1 (stereo not drawn)	54*	-48	-10	7	22	-3	27	x
Cc1ccc(/C=C/S(=O)(=O)NCC(=O)OCC(=O)Nc2c(F)cccc2F)cc1	55*	x	x	-8	11	-2	1	x
CCC(=O)N1C[C@H](C)[C@H](OC)CN(C)C(=O)c2cc(NS(=O)(=O)CC)ccc2OC[C@@H]1C	x	x	1	x	x	x	x	x
O=c1[nH]c2ccccc2nc1Cc1ccc(Cl)cc1	0	30	0	3	-4	-7	x	x
C[C@H]1CN([C@@H](C)CO)C(=O)c2cc(NS(=O)(=O)c3ccc(Cl)cc3)ccc2O[C@@H]1CN(C)C(=O)Nc1ccccc1	x	x	-2	x	x	x	x	x
Cc1c2ccccc2c(C)c2c1ccc1ccccc12	1	x	20	52	-3	13	x	x
C[n+]1ccccc1C1CCCC/C1=N\NC(N)=S (stereo not drawn)	84*	15	2	17	14	-1	55*	-1
COCC(=O)Nc1ccc2c(c1)OCO2	-4	37	x	0	-5	-1	x	x
O=C(CCNC(=O)c1ccco1)Nc1nc2ccccc2s1	13	x	37	26	-7	26	x	x
COc1ccc(S(=O)(=O)N(C)C[C@@H]2Oc3ccc(NC(=O)Cn4cnnn4)cc3CC(=O)N([C@@H](C)CO)C[C@H]2C)cc1	x	x	1	x	x	x	x	x
COc1ccc(S(=O)(=O)Nc2ccc3c(c2)C(=O)N([C@@H](C)CO)C[C@H](C)[C@H](CN(C)C(=O)CCC(F)(F)F)OCCCC[C@H](C)O3)cc1	x	x	4	x	x	x	x	x
Cc1noc(C)c1NC(=O)Nc1cccc2c1O[C@@H](CN(C)Cc1ccc(Oc3ccccc3)cc1)[C@@H](C)CN([C@@H](C)CO)C2=O	x	x	-4	x	x	x	x	x
COc1ccc2c(c1)c(=O)oc1cc(OCC(=O)N3CCc4ccccc4C3)ccc12	45*	12	-3	x	11	-4	71*	-2
O=C(CCN1C(=O)COc2ccccc21)NCc1ccco1	64*	29	6	17	-1	x	7	5
COC(=O)C1=C(C)N(Cc2ccccc2)C(=NCCCCO)N[C@H]1c1ccccc1	52*	-52	x	x	19	x	75*	6
Cc1ccc(CNC(=O)C2CCC(=O)N(CCc3ccc(Cl)cc3)C2)s1 (stereo not drawn)	0	32	-3	20	-7	-4	x	x
Cc1cccc(N2CCN(C(=O)CCS(=O)(=O)c3ccc(Br)cc3)CC2C)c1 (stereo not drawn)	45*	-12	0	-7	18	-5	29	x
CC(=O)NC(CC(=O)NC1CCCCCC1)c1ccccc1 (stereo not drawn)	45*	-17	x	-3	-4	x	32*	-2
SMILES	A3A deaminase	PHOSPHO1 inh	esBAF inh	MITF TRPM1 HTS	APOBEC3G inh	Wnt bcat act	A3A conf	UDG ctr A3A
CCSc1nc2ccc(N3C(=O)C4C5C=CC(C5)C4C3=O)cc2s1 (stereo not drawn)	60*	6	x	21	5	-1	20	x
CC(=O)c1ccc(S(=O)(=O)N2Cc3ccccc3CC2C(=O)O)cc1 (stereo not drawn)	56*	16	-6	1	19	0	56*	2
CCN(CC)CCCNC(=O)C1CCN(c2ncnc3c2sc2cccc(F)c23)CC1	48*	28	x	-9	-1	2	2	1
O=S(=O)(c1ccccc1)N1CCN(S(=O)(=O)N2CCCCCC2)CC1	-1	15	1	5	-14	-3	x	x
Cn1cnc(C(=O)N2CCN(c3ccccc3)CC2)c1C(=O)N1CCN(c2ccccc2)CC1	59*	x	-7	2	16	-6	67*	2
CCCC(c1nnnn1Cc1ccc(OC)cc1)N1CCC(C(N)=O)CC1 (stereo not drawn)	-3	-10	0	-5	-5	-2	x	x
COc1ccc(-c2csc(-c3cccs3)n2)c(OC)c1	8	32	25	45	2	4	x	x
C[C@H](CO)N1C[C@H](C)[C@@H](CN(C)CC2CCCCC2)OCCCC[C@H](C)Oc2ccc(NS(=O)(=O)c3cccs3)cc2C1=O	x	x	-3	x	x	x	x	x
COc1ccccc1S(=O)(=O)N1CC[C@H]2[C@@H](CO)N(C)c3ccc(-c4ccc(C#N)cc4)cc3[C@H]21	x	x	-6	x	x	x	x	x
COC(=O)c1ccc(NC(=O)CSc2ccccn2)cc1	55*	42	15	x	4	8	6	x
CCCNC(=O)N1C[C@@H](O)COC[C@H]2O[C@H](CC(=O)NCc3ccc(Cl)c(Cl)c3)CC[C@@H]21	x	x	-1	x	x	x	x	x
Nc1c(-c2ccc(Cl)cc2)cnn1-c1cc(C(F)(F)F)cc(C(F)(F)F)c1	0	32	0	1	1	0	x	x
O=C(c1ccc(=O)oc1)N1CCCc2ccccc21	71*	2	-12	5	15	x	60*	x
CO[C@@H]1CN(C)C(=O)c2cc(NC(C)=O)ccc2OC[C@@H](C)N(S(C)(=O)=O)C[C@H]1C	x	x	3	x	x	x	x	x
COc1cc(Cl)ccc1OCc1cc(C(=O)N2CCCCCCC2)no1	7	15	13	3	17	4	x	x
O=C1/C(=C/c2ccco2)SC(=S)N1C1CCS(=O)(=O)C1 (stereo not drawn)	47*	-67	x	1	18	0	52*	x
O=C(Nc1ccc(NC(=O)c2cccc([N+](=O)[O-])c2)cc1)c1cccc([N+](=O)[O-])c1	-6	18	6	x	-5	6	x	x
Oc1ccccc1/C=N/[n+]1ccccc1	69*	15	0	-7	15	1	66*	-1
Cc1ccc(/C=C2/SC(=Nc3ccc(F)cc3)NC2=O)s1	51*	-25	0	3	17	1	63*	-2
COc1cc(C)c(NC(=O)C2CCN(S(=O)(=O)c3cccs3)CC2)cc1OC	57*	x	4	0	18	4	55*	0
